Out of some 69,000 compounds screened, about 8,600 (12%) showed an effect of 50% or more. For the sample, strong results were picked, then their nearest neighbours and some compounds at random.
The molecules below were run on Plasmodium berghei (assay: Screen against P. berghei liver stage (PbLuc), transformed with Luciferase, at 10uM). Conditions: tested at 10 uM.
Type: functional, HepG2

Structure (SMILES)	INHIBITION [%]
CC(Nc1cnn(C)c(=O)c1Cl)c1ccc(F)cc1 (stereo not given)	65.9
COc1ccc(CN(Cc2ccccn2)Cc2cncn2C)cc1	23.9
CNC(=O)C1(c2cnccn2)CCCN1C(=O)c1ccc(OC)cc1 (stereo not given)	20.8
CCOc1cncc(N2CCOCC2)n1	35.4
O=C(COCc1ccccc1)N1CCCC1c1noc(C2CC2)n1 (stereo not given)	7.27
O=C1C(NS(=O)(=O)c2cccc(F)c2)CCN1Cc1ccccc1 (stereo not given)	-5.25
Cc1cc(CN(C)c2nc(-c3ccco3)nc3c2CCN(C)CC3)on1	30
CCOC[C@]12COC[C@H]1CN(Cc1cccc(OC)c1)C2	56.7
CNCC(=O)N1CCC(c2cccc(Oc3ccccc3)n2)CC1	29.5
COC1CCN(C(=O)c2cc(-c3ccc(Cl)cc3)on2)CC1	-55.6
CN(C(=O)c1cccc(C#N)c1)c1nnc(C2CCOC2)s1 (stereo not given)	24.45
CCOCCN1CCC=C(C2c3nc[nH]c3CCN2C(C)=O)C1 (stereo not given)	36.6
Cn1nccc1C1CCN(CC(O)c2cccc(F)c2)CC1 (stereo not given)	20.9
CC(C)Cc1cc(C(=O)NC(C)(C)CN2CCCCCC2)on1	58.7
CCOC(=O)COc1ccc(C(C)=O)c(O)c1	38.2
Cn1cc(S(=O)(=O)N(CC(F)(F)F)C2CC2)cc1C(N)=O	-29.2
CO[C@H]1CN(C(=O)OC(C)(C)C)CC1NCc1cc[nH]c1 (stereo not given in full)	38.7
CC(OCCCNC(=O)c1cccnc1O)c1ccccc1 (stereo not given)	-21.2
Cc1nc(CN2CCCn3cnc(COCC4CC4)c3C2)cs1	4.02
COc1cccc(N2CCN(CCC(=O)NC3CCCCC3)CC2)c1	64.6
COc1ccccc1N1CCN(Cc2nccc(OC)c2OC)CC1=O	40.7
c1cc(CN2C[C@@H]3OCCN(CC4CC4)[C@@H]3C2)n[nH]1	59.3
CCc1ccc(C(C)NC(=O)N2CCC(n3cncn3)CC2)cc1 (stereo not given)	-73.1
CCc1ncc(CN2CCN(CCOC)CC2)cn1	11.1

Structure (SMILES)	INHIBITION [%]
NS(=O)(=O)CCNC(=O)C1(c2ccccc2)CC1	19.6
O=C(CSC1=NS(=O)(=O)c2cc(F)ccc2N1)Nc1ccc(Cl)cc1	3.52
Cc1cnc(N2CCc3c(CNc4ccnc(C)n4)cncc3C2)nc1	94.6
N#CCC(=O)NCc1nnc2n1CCN(Cc1cccs1)C2	0.164
Fc1cccc(-c2nccnc2C2CCCNC2)c1 (stereo not given)	8.72
NC(=O)c1ccc(-n2ccnc2C2CC2)cc1N1CCCC1	36.3
Cc1nc(C)c(C(C)NCc2c(C)nn(CC(C)C)c2N(C)C)s1 (stereo not given)	50
COC[C@@H]1CC[C@H]2[C@H](CCN2C(=O)c2ccncc2F)O1	29
Cc1nc(C)n(C2CCCN(C(=O)c3ccn(C(C)C)n3)C2)n1 (stereo not given)	-2.53
CSc1nccc(N2CCC(=O)N(CC3CC3)C(C(C)C)C2)n1 (stereo not given)	7.43
CCC(=O)N1CCCC(Cn2cc(-c3ccc(F)cc3)nn2)C1 (stereo not given)	-14.2
CN(C)c1cc(CNC(=O)c2ccc(F)cc2)ccn1	-7.35
COc1ccc(Cl)cc1CN(C)CC(=O)Nc1ccnn1C(C)C1CC1 (stereo not given)	-75.4
c1ccc(CN2CCc3ncnc(C4CC4)c3CC2)cc1	0.164
CCS(=O)(=O)N1CCC[C@]2(C(=O)N(C)C)CN(c3ncccn3)C[C@@H]2C1	-47.6
O=C([C@H]1COC[C@H]2CN(CC3CCCC3)C[C@H]21)N1CCOCC1	11.3
CC(Cc1cccc(Cl)c1)NC(=O)NCc1ncnn1C (stereo not given)	64.3
O=C1N(Cc2ccc(F)c(F)c2)CCCC12CCN(C1CCCC1)C2 (stereo not given)	37.4
Cc1cc(C)cc(Nc2nc(C)cc(=O)n2CC(=O)NC(C)C)c1	34.6
CCCNC(=O)Nc1cccc2c1CCN(S(C)(=O)=O)C2	-9.48
Cc1ccc(O)c(CNCC(C)c2nc3ccccc3o2)n1 (stereo not given)	43.1
O=C(c1cnc(-c2cnccn2)s1)N1CCCC1Cn1cccn1 (stereo not given)	-21.5
CC(C)C(C)N(C)Cc1nnc(-c2ccco2)o1 (stereo not given)	66.9
Cc1ccc(C(=O)N2C[C@@H]3CCCO[C@@H]3[C@H](N(C)Cc3ccco3)C2)o1	-7.59

Structure (SMILES)	INHIBITION [%]
Cc1ccc(CN(CCCN(C)C)Cc2cnc(N(C)C)nc2)o1	15.395
CCOc1ccc(C#N)cc1NCC(=O)NC1(C#N)CCCC1	-2.53
Cn1ncc2c(NC3CCSC3)nc(-c3ccncc3)nc21 (stereo not given)	61.6
Cc1nn(C)c(N(C)C)c1CNCc1cccnc1	40.7
CC(=O)N1CCC(c2nccnc2Oc2ccccc2)CC1	39.2
CC(C)n1nnc(CC(=O)NCC2(c3ccccc3F)CCOCC2)n1	27.05
Cc1cc(N(C)Cc2ncc[nH]2)nc(-c2cccnc2)n1	-18.5
CCN1CCCCC1C(=O)N1CCN(C(=O)OC)CC1 (stereo not given)	29.9
CCn1c(=O)[nH]c2cn(-c3cccc(Cl)c3)c(=O)n21	-35.5
COc1ccc(C[C@H]2CNCC[C@H]2OC)cc1	1.34
O=C1NCC(C(=O)Nc2ncc(Cc3cccc(F)c3)s2)N1 (stereo not given)	12.7
O=C(Nc1ccccc1)C1=NOC2(CCCN(C(=O)N3CCCC3)C2)C1 (stereo not given)	-8.28
COc1cccc(CN2CCC(c3cc(O)nc(C)n3)C2)c1 (stereo not given)	47.8
Cc1ccc(O[C@@H]2C[C@H]3CN(c4ncc(F)cn4)CCN3C2)cc1	79.2
COC1CCN(S(=O)(=O)N2CCCC2c2ccco2)CC1 (stereo not given)	49
CC(C)c1nn(C)c(N(C)C)c1CNCC(O)COc1ccccc1 (stereo not given)	-37.2
Cc1nc(N2CCOCC2)ncc1-c1cc(O)nc(N2CCCC2)n1	-27.1
COc1ccc(CNc2c(C)nn(C(C)C)c2C)cc1OC	62.8
CN(C)CC(=O)N1CCc2ncnc(-c3ccoc3)c2CC1	23.1
Cc1ccc(Sc2ccc(CN3CCC4(CCCNC4=O)C3)o2)cc1 (stereo not given)	90.8
Cc1cc(C)c(CNC(=O)NCc2ccncc2)c(=O)[nH]1	37.9
O=C(NCc1ccccn1)[C@@H]1COC[C@H]2CN(C3CCC3)C[C@H]21	26.4
